About 8,800 targets were measured; listed, in parts, are those with a hit and a random draw of the rest. About 0.5% of all pairs of compound and target were hits.
The targets below were run with O=C(O)c1ccc2c(c1)nc(Nc1cccc(Cl)c1)c1ccncc12 [silmitasertib] (assay: log2 fold change, soluble protein after heating vs DMSO (PISA); higher = thermal stabilisation; K562 lysate, 10 uM; active = over 0.2 and 3.5 SD of the protein, either way, in both replicates (recomputed)).
In short: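 To prepare the extract, K562 pellets were dounce-homogenised in PBS pH 7.4 with 1 mM MgCl2, giving crude material at 1 mg/mL protein. This was treated with 10 μM compound for 30 min, then heated in aliquots for 3 min over 48°C-58°C before pooling and addition of NP-40 to 0.5% at 4°C. Centrifugation at 21,000xg for 90 min left soluble protein in the supernatant, which TMTpro 16plex LC-MS/MS quantified with equalised channel sums. Results are log-two fold changes in thermal stability compared with solvent controls, from duplicates.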

UniProt Q8TB52, sequence (Q8TB52 whole entry, looked up): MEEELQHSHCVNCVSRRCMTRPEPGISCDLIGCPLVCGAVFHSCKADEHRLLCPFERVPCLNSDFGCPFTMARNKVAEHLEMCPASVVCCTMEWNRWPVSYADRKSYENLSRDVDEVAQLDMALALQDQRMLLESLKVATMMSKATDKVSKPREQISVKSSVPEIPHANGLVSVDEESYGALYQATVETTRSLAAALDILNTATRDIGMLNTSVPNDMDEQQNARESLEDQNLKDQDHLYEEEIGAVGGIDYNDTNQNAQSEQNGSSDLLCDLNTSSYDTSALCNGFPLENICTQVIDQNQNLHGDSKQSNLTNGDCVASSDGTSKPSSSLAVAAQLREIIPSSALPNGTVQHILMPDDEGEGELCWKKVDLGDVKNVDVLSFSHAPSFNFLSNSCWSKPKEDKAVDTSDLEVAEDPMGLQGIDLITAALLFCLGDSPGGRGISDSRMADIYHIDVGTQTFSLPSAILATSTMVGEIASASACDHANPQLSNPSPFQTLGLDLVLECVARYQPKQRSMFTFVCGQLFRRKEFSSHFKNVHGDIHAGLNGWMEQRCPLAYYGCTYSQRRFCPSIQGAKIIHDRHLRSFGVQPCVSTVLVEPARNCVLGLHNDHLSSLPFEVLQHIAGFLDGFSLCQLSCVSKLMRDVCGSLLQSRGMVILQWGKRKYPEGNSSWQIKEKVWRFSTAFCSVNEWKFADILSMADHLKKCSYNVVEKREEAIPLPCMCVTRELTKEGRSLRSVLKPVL
UniProt Q06210, sequence (Q06210 whole entry, looked up): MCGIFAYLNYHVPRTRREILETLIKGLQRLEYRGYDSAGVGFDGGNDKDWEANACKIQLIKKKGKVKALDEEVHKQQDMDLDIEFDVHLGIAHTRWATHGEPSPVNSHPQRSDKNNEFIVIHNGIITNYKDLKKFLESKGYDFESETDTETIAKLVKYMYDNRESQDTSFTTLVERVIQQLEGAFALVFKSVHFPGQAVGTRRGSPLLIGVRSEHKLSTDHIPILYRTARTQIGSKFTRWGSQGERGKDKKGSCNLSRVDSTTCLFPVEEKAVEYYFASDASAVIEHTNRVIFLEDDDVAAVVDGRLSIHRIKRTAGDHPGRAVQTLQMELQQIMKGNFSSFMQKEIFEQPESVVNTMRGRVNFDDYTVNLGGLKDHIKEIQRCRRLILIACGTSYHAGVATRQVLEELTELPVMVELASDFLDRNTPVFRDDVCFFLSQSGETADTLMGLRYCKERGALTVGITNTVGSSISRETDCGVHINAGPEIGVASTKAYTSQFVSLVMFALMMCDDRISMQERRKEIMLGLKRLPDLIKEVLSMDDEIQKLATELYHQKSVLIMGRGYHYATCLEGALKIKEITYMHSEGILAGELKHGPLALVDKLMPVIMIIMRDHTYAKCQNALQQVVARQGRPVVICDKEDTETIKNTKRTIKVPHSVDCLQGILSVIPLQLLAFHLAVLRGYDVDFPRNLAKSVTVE
UniProt Q9NVI1, sequence (Q9NVI1 whole entry, looked up): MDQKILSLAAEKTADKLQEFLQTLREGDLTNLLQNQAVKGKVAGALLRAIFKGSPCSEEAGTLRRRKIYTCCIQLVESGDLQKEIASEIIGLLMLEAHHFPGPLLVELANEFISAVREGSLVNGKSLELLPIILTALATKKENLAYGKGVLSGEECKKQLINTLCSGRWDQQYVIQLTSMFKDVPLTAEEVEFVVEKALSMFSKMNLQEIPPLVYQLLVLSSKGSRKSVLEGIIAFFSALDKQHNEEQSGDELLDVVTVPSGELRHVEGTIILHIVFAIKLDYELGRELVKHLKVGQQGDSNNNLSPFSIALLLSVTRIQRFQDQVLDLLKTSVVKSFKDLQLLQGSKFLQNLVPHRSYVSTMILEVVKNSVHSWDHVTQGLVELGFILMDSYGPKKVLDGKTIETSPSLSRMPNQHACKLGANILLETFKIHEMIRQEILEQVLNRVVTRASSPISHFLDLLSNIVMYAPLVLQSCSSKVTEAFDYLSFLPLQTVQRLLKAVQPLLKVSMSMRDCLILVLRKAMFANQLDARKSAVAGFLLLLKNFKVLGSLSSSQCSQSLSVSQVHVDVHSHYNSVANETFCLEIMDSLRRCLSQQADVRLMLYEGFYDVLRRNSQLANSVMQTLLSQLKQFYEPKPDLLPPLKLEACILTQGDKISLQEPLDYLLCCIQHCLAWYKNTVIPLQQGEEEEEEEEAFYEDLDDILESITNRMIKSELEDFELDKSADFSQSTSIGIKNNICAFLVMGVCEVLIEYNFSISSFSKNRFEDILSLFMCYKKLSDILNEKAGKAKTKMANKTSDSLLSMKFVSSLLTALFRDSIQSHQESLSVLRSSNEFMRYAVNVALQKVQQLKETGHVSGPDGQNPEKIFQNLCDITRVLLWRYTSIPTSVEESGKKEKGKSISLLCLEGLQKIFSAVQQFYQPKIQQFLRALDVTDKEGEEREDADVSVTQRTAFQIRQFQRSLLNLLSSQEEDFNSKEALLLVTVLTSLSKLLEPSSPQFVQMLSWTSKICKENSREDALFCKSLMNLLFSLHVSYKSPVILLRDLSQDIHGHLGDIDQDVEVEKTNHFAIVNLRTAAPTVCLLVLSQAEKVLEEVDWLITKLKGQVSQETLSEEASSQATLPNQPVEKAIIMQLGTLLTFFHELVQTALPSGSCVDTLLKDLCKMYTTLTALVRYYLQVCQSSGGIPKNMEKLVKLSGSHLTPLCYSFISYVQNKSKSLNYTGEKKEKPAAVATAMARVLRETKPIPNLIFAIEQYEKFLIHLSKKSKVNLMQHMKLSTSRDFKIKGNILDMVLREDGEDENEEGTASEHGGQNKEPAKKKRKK
UniProt P51114, sequence (P51114 whole entry, looked up): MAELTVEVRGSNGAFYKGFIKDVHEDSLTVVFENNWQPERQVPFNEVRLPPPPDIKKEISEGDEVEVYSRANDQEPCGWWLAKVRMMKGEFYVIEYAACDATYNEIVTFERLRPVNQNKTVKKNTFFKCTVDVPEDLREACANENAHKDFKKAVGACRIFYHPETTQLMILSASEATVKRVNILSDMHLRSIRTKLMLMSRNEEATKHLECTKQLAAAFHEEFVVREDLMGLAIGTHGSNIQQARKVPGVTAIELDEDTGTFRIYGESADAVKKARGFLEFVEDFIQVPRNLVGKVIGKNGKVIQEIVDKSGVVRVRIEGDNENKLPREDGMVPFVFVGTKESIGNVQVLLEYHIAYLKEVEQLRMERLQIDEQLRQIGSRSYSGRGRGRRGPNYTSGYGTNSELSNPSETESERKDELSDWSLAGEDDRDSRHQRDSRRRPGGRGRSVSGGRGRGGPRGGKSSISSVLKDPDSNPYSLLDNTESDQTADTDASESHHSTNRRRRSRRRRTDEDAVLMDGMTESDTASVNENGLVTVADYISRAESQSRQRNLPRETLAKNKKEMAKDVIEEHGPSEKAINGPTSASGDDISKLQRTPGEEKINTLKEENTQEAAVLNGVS
UniProt Q13144, sequence (Q13144 whole entry, looked up): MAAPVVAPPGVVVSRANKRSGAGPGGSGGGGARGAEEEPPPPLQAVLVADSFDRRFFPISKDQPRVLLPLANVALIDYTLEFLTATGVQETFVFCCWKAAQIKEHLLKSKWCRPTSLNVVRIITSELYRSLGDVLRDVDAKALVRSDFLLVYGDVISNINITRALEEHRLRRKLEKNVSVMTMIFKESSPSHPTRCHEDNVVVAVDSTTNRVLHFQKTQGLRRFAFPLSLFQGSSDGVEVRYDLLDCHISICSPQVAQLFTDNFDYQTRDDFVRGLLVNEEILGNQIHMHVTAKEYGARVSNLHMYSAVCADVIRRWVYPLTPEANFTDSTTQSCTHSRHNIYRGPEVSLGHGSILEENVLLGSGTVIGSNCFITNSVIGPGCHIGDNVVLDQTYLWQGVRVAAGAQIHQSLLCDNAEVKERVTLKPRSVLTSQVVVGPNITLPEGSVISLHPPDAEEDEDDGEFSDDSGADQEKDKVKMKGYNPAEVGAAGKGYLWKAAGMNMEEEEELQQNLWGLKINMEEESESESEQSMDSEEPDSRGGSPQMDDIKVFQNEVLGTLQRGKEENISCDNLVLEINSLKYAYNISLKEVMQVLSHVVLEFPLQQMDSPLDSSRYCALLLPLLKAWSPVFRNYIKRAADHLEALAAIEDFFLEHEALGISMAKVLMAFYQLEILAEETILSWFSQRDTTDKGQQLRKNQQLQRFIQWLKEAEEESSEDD
UniProt Q9H8W3, sequence (Q9H8W3 whole entry, looked up): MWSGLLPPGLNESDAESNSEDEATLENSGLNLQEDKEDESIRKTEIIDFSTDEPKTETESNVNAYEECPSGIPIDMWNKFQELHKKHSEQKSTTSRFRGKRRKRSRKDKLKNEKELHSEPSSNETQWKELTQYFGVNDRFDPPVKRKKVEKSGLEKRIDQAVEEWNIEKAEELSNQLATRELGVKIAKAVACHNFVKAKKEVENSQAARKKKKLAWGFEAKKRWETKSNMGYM
UniProt P02792, sequence (P02792 whole entry, looked up): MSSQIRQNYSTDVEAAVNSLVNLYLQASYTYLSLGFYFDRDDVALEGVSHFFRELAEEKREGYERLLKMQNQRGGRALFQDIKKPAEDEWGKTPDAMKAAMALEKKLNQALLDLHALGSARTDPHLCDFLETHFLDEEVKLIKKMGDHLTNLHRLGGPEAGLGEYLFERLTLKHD
UniProt P54852, sequence (P54852 whole entry, looked up): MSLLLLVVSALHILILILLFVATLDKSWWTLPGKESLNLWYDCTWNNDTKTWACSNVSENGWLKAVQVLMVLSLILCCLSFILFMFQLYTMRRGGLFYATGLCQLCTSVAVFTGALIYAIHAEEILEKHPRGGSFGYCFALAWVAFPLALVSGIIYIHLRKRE
UniProt Q6IPR1, sequence (Q6IPR1 whole entry, looked up): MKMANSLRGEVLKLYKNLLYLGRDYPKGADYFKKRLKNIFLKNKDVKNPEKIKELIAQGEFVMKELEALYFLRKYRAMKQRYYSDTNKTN
UniProt O43768, sequence (O43768 whole entry, looked up): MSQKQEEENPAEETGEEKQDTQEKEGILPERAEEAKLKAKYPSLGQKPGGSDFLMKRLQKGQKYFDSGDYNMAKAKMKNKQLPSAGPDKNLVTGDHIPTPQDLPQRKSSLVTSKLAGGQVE

Target | log2 fold change
FNTB (UniProt P49356) | -0.018 (inactive)
ELF2 (UniProt Q15723) | 0 (inactive)
EFCAB14 (UniProt O75071) | -0.054 (inactive)
FDX2 (UniProt Q6P4F2) | -0.069 (inactive)
FBXO30 (UniProt Q8TB52) | 0.042 (inactive)
GFPT1 (UniProt Q06210) | 0.004 (inactive)
FTL (UniProt P02792) | 0.057 (inactive)
FAT2 (UniProt Q9NYQ8) | 0.098 (inactive)
ENSA isoform 3 (UniProt O43768) | -0.019 (inactive)
FKBP8 isoform 2 (UniProt Q14318) | 0.001 (inactive)
ENO1, A0A2R8YEM5 | -0.005 (inactive)
FIGNL1 (UniProt Q6PIW4) | 0.045 (inactive)
GCLM (UniProt P48507) | -0.013 (inactive)
EXOC1 (UniProt Q9NV70) | 0.075 (inactive)
ERLIN2 (UniProt O94905) | 0.019 (inactive)
EPRS (UniProt P07814) | 0.037 (inactive)
EIF2D (UniProt P41214) | 0.032 (inactive)
FADS1, A0A0A0MR51 | -0.003 (inactive)

Target | log2 fold change
EPN2 (UniProt O95208) | 0.02 (inactive)
EMP3 (UniProt P54852) | -0.05 (inactive)
DTWD1 (UniProt Q8N5C7) | -0.022 (inactive)
FIG4 (UniProt Q92562) | 0.017 (inactive)
FAM98A (UniProt Q8NCA5) | 0.005 (inactive)
FIBP (UniProt O43427) | 0.119 (inactive)
G6PD isoform 2 (UniProt P11413) | -0.008 (inactive)
GALNT2 (UniProt Q10471) | 0.008 (inactive)
ETFRF1 (UniProt Q6IPR1) | -0.043 (inactive)
ERBIN isoform 8 (UniProt Q96RT1) | -0.001 (inactive)
FAM204A (UniProt Q9H8W3) | -0.095 (inactive)
EIF3I (UniProt Q13347) | 0.061 (inactive)
DUSP22 isoform 2 (UniProt Q9NRW4) | 0.002 (inactive)
DTL (UniProt Q9NZJ0) | -0.042 (inactive)
FXR1 (UniProt P51114) | 0.045 (inactive)
FANCI (UniProt Q9NVI1) | 0.062 (inactive)
EIF2B5 (UniProt Q13144) | -0.009 (inactive)

Source: the supplement of paper PMC10849652
